High-throughput results deposited in PubChem by National Center for Advancing Translational Sciences (NCATS).
Only a selection was taken, and hits are over-represented in it overall.
ERK EGF inh = inhibitors of EGF-stimulated ERK signaling pathway | HEK293-V1b, EGF-stimulated phospho-ERK AlphaScreen | Potency, µM (top dose mostly 11.5 µM), for inactives: at the highest dose activity change, negative = inhibition, hits mostly inhibitors | 130,000 tested, 0.41% active;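 note: potency is the fitted concentration of half-maximal effect; plate controls were stimulated vehicle wells for no effect and unstimulated vehicle basal for full effect; nearly all actives have a fitted effect of over 55% in size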
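EGF-stimulated (25 nM, 5 min) phospho-ERK in HEK293 cells stably expressing V1b, cells pretreated 30 min with compound at 37C. Homogeneous AlphaScreen read on lysates.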
c-Raf inh = c-Raf inhibition, ERK pathway follow-up; shares compounds with ERK EGF inh; c-Raf kinase inhibition, homogeneous biochemical assay; activity change, negative = inhibition, % at 76.9 µM; 70 tested, under 10 active; AID 1728
Target sequence (P04049 whole entry, looked up): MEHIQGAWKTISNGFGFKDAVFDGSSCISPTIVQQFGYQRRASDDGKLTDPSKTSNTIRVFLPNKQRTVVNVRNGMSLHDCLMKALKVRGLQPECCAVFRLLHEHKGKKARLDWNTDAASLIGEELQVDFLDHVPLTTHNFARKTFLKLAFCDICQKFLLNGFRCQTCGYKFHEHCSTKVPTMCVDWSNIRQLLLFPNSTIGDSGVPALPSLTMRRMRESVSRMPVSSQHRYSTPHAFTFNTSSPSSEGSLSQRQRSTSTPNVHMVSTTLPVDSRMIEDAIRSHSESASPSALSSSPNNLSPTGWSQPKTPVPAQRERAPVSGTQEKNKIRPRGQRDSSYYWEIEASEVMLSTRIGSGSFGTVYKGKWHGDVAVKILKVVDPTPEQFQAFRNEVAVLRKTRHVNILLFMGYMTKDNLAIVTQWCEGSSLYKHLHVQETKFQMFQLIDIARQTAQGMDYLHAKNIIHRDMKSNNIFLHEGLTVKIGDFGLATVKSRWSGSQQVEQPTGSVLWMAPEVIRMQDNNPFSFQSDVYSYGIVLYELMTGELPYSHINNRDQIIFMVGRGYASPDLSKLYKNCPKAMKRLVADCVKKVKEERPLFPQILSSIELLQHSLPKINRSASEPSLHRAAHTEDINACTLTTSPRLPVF
MEK inh = MEK1 (human) kinase inhibition. shares compounds with ERK EGF inh. homogeneous MEK kinase activity assay, ERK pathway. Potency, µM (series often up to 76.9 µM), inactives show top-dose activity change, negative = inhibition, actives largely listed as inhibitors. 70 tested, under 10 active. AID 1732
* = called active by the depositor; ? = inconclusive; / = not tested or not shown; [ ] = dose if it differs, or a comment. Calls come from the whole dose curve; as a rule, active = well fitted curve in the direction sought with a large enough effect; inconclusive = small, poorly fitted or top-dose-only effect, or another doubt; inactive = no such curve, though single readings can be large; an effect the other way counts as inactive or inconclusive.

SMILES	ERK EGF inh	others
CCn1nc(-c2cccs2)nc2c(=O)n(C)c(=O)nc1-2	/	c-Raf inh=?;MEK inh=0.891µM*
NCC(=O)c1ccccc1	20.9%
CCCN(CCC)[C@@H]1CCc2c(F)ccc(O)c2C1	17.3%
CN1Cc2c(ccc3c2OCO3)C2C(O)Cc3cc4c(cc3C21)OCO4 (stereo unspecified)	0.1%
CC(=O)[O][Hg][c]1ccccc1	14.1µM*
CC(C)n1c(O)c(C2c3cc(Cl)ccc3Oc3[nH]c(=O)n(C(C)C)c(=O)c32)c(=O)[nH]c1=O (stereo unspecified)	3.16µM*
Oc1cc2c(cc1O)[C@H]1c3ccccc3CN[C@H]1CC2	-1.6%
OC[C@@H]1CCCN2CCCC[C@@H]12	-5.2%
CN[C@@H]1C[C@H](c2ccc(Cl)c(Cl)c2)c2ccccc21	10.0%
O=C1NO[C@H]2[C@@H]1CN[C@@H]2C(=O)O	-2.8%
CC(C)CCCC1(C)C=Cc2c(O)c3c(c(CCC(C)C)c2O1)OC12C(CC4CC1C(C)(C)OC2(CCC(C)C(=O)O)C4O)C3=O (stereo unspecified)	5.4%
C=CCN1C(=O)NC(=O)/C(=C/C=C/c2ccccc2)C1=O	22.4µM*
CCn1nc(-c2ccccc2)nc2c(=O)n(C)c(=O)nc1-2	0.4%	c-Raf inh=?;MEK inh=0.631µM*
CNc1ccccc1C(=O)O	23.3%
Cc1cc(/C=C2/C(=O)NC(=O)N(Cc3ccco3)C2=O)c(C)n1-c1ccccc1	5.5%
CC[C@H](CO)NC(=O)[C@H]1C=C2c3cccc4[nH]cc(c34)C[C@@H]2N(C)C1	5.0%[25.7 µM]
CCC1CN2CCc3cc(OC)c(OC)cc3C2CC1CC1NCCc2cc(OC)c(OC)cc21 (stereo unspecified)	1.4%
c1ccc(N2CCCC3(CCNCC3)C2)nc1	-4.4%
Oc1ccc2[nH]cc(CCCCN3CC=C(c4ccccc4)CC3)c2c1	0.6%
N#Cc1cccc(NC(=O)N2CC3(CCN(C(=O)Oc4ccccc4)CC3)C2)c1	-3.0%
COC(=O)[C@@]1(Cc2ccccc2)[C@H]2c3cc(C(=O)N(C)C)n(C)c3C[C@H]2CN1C(=O)c1ccccc1	5.7%
Cc1cccc(-n2c(-c3cccs3)nc3ccccc3c2=O)c1	12.2%
CN(C)c1ccc(/C=C/c2cc[n+](C)c3ccccc23)cc1	13.5%
C=C(C)c1cc2cc(C(C)=O)c(O)cc2o1	-8.2%
COC(=O)[C@]1(C)CC[C@@]2(C)CC[C@@]3(C)C4=CCc5c(cc(O)c(O)c5C)[C@]4(C)CC[C@@]3(C)C2C1 (stereo partly specified)	21.0%
SMILES	ERK EGF inh	others
CC(=O)OC1C[C@H](O[C@@H]2C(O)C[C@H](O[C@@H]3C(O)C[C@@H](OC4CC[C@]5(C)C(CCC6C5CC(O)[C@@]5(C)C(C7=CC(=O)OC7)CC[C@@]65O)C4)OC3C)OC2C)O[C@H](C)[C@H]1O[C@H]1OC(CO)C(O)C(O)C1O (stereo partly specified)	18.2%
CC(C)(C#N)O[C@H]1OC(CO)C(O)C(O)C1O (stereo partly specified)	16.2%
C=C(CO)CC1CC(O)[C@]2(C)OC3CC4OC5C[C@]6(C)O[C@]7(C)CCC8OC9C[C@]%10(C)OC%11C(C)=CC(=O)OC%11CC%10OC9C[C@@H](C)C8OC7CC6O[C@]5(C)C/C=C\C4OC3CC2O1 (stereo partly specified)	-17.2%[57.5 µM]
Cl.Cl.Cl.Cl.Cl.Cl.N.N.N.N.NNNNN.NNNNN.O.O.[Ru].[Ru].[Ru]	-10.3%
CCN(CC)c1ncnc2c1ncn2[C@@H]1O[C@H](COP(=O)(O)OP(=O)(O)C(Br)(Br)P(=O)(O)O)[C@@H](O)[C@H]1O	9.2%
CC(C)OP(=O)(O)NC(=O)c1ccccc1	2.7%
COC(=O)C12CC3=CC(CC3=O)Cc3ccccc3[C@@H]1CNC2=O (stereo partly specified)	-2.0%
COc1ccc(CNC(=O)/C=C\c2ccc3[nH]cc(CCN(C)C)c3c2)cc1	4.8%
C[C@]12CC[C@@H](O)CC1CCC1C2CC[C@]2(C)C(=O)CC[C@@H]12 (stereo partly specified)	13.9%
CC(C)COC(=O)c1ccccc1C(=O)OCC(C)C	-11.5%[57.5 µM]
CC(C)C(O)(C(=O)OC[C@@H]1CC[N+]2([O-])CCCC12)C(C)O (stereo partly specified)	-17.4%
COP(N)(=O)SC (stereo unspecified)	13.3%
O=c1[nH]c(O)c(/C=C2/C=CC(c3cc(Cl)ccc3Cl)=N2)c(=O)[nH]1	28.2µM*
CC(C)NC(=O)N1CCC2(CC1)CCN(C(=O)Oc1ccccc1)CC2	2.9%
CC(=O)c1c(O)n(-c2cccc(Cl)c2)c(=O)[nH]c1=O (tested in a mixture with another compound)	-9.7%[57.5 µM]
CCOC(=O)C1C(C=C(C)C)C1(C)C (stereo unspecified)	26.7%
C[CH2][Hg][S]c1ccccc1C(=O)O	31.6µM*
Cc1cc(C)cc(C(=O)OC2C[C@H]3CC[C@@H](C2)N3C)c1 (stereo partly specified)	7.0%
CCCN1[C@@H]2C[C@@H](O)CC[C@@H]2C[C@H]1C(=O)OC	-2.7%
CC1CC[C@@]2(OC1)OC1C(O)C3C4CC[C@H]5CC(O[C@@H]6O[C@@H](CO)[C@H](OC7OC(CO)C(O)C(OC8OCC(O)C(O)[C@H]8O)[C@@H]7O[C@@H]7OC(CO)[C@H](O)[C@@H](O[C@@H]8OC(CO)C(O)C(O)C8O)C7O)C(O)C6O)C(O)C[C@]5(C)C4CC[C@]3(C)C1C2C (stereo partly specified)	7.08µM*
CC(=O)Oc1ccc(Cl)c2cccnc12	-1.1%
CN1CCc2cc(O)cc3c2C1Cc1ccc(O)c(O)c1-3 (stereo unspecified)	17.3%
CNc1ccc2oc(C[C@H]3O[C@]4(CC[C@H]3C)O[C@H]([C@H](C)C(=O)c3ccc[nH]3)[C@H](C)C[C@H]4C)nc2c1C(=O)O	-15.4%
